Screening data deposited in PubChem by several laboratories.
Shown are actives, neighbours in structure and some others; about 4.2% of the full set was active somewhere.
GDH-TPI counter-1 – inhibits GDH-TPI coupling enzymes, artifact for Mtb FBA screen; GDH-TPI coupled enzyme counterscreen, NADH absorbance; AID 588335; inhibition, % at 4.8 µM; 360,000 tested, 1.2% active;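 also: 0% = DMSO wells and 100% = wells lacking the enzyme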
RecA splice inh – inhibitors of M. tuberculosis RecA intein splicing | 290,000 tested, 0.75% active | inhibition, % (test concentration not listed) | AID 2221 | P9WHJ3 | cell-free RecA intein splicing, fluorescence; in the data active = inhibition above about 30%;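 also: 0% = vehicle wells and 100% = reference inhibitor control wells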
Target sequence (P9WHJ3 whole entry, looked up, canonical isoform): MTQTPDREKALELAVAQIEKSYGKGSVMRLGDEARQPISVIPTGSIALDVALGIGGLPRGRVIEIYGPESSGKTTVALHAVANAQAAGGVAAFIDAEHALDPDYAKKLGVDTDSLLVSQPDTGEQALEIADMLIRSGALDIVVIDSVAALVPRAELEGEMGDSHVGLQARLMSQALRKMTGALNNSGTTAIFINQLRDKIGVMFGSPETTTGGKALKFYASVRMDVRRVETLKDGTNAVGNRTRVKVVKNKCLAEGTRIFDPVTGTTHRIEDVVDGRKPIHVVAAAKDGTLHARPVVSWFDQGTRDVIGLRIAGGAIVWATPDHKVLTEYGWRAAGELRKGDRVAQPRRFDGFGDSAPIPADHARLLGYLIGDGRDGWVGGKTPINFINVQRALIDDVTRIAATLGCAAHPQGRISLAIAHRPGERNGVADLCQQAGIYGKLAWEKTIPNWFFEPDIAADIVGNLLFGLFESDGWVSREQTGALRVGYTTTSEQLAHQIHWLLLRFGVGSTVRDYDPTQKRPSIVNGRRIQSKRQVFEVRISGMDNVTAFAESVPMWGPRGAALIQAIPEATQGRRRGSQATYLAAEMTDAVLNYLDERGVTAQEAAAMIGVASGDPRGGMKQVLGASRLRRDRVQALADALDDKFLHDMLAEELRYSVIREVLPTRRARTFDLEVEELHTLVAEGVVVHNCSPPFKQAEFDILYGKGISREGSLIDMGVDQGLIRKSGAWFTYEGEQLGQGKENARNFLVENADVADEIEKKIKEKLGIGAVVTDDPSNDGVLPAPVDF
CCHF vOTU inh – blocks the CCHF virus ovarian tumor domain protease; CCHFV vOTU protease, Pep-AMC fluorescence; inhibition, % at 11.5 µM; 370,000 tested, 0.55% active; also: 0% = vehicle wells with enzyme and 100% = no enzyme wells
FBA Mtb inh – inhibitors of M. tuberculosis fructose-bisphosphate aldolase; inhibition, % at 1 µM; purified M. tuberculosis FBA, fluorescence read-out; P9WQA3; 360,000 tested, 2.3% active; in the data active = inhibition above about 27%;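 also: 0% = vehicle and 100% = reference inhibitor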
Mtb FBA confirm – confirmation of M. tuberculosis fructose-bisphosphate aldolase inhibitors. inhibition, % at 1 µM. 5,600 tested, 78% active. purified M. tuberculosis FBA, fluorescence read-out. shares compounds with FBA Mtb inh; in the data active = inhibition above about 27%;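 also: 0% = vehicle wells and 100% = reference inhibitor wells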
GDH-TPI counter-2 – counter-screen for M. tuberculosis FBA inhibitors: GDH-TPI coupled enzyme inhibition; shares compounds with FBA Mtb inh; GDH-TPI coupled enzyme counterscreen, fluorescence; inhibition, % at 1 µM; 5,600 tested, 81% active; AID 652141; in the data active = inhibition above about 10%
* hit, by the source's call; nt = not tested or not shown; + = active, no number. Rule as the data show it, unless noted: active = inhibition above about 30%; inactive = the rest.

SMILES	GDH-TPI counter-1	RecA splice inh	CCHF vOTU inh	FBA Mtb inh	Mtb FBA confirm	GDH-TPI counter-2
O=C(Nc1ccc2c(c1)C(=O)NC2=O)c1ccccc1	-3	-2	-47	41*	198*	123*
COc1ccc(N2C(=O)CSC2c2cccc(F)c2)cc1 (stereo not given)	-5	1	3	39*	181*	154*
COCCCNC(=S)N(CCCO)Cc1cc2cc3c(cc2[nH]c1=O)OCCO3	24	0	-21	16	nt	nt
COC(=O)[C@@H](CC(C)C)NS(=O)(=O)N(Cc1ccccc1)[C@@H](CC(C)C)C(=O)OC	8	nt	26	-1	nt	nt
COC(=O)[C@@]12CCCCN1[C@H](c1ccc(-c3cc(C(C)=O)cs3)cc1)[C@H]1C(=O)N(C)C(=O)[C@H]12	14	-2	-1	-1	nt	nt
O=C1CCC(C(=O)N2CCCC(Nc3ccc(F)cc3)C2)=NN1 (stereo not given)	-6	1	6	2	nt	nt
COc1ccc(CCn2c(=N)c(C(=O)NCc3ccco3)cc3c(=O)n4ccccc4nc32)cc1	-1	-5	-10	7	nt	nt
CCOC(=O)c1ccc(-c2ccc3c(=O)c4ccccc4n(C)c3c2)cc1F	13	-9	0	57*	133*	117*
Cc1ccc(C(=O)NCCc2ccccc2)cc1	1	-6	nt	1	nt	nt
CCN1C[C@@H]2[C@@H]3C(=O)N(Cc4ccccc4)C(=O)[C@@H]3[C@](Cc3ccccc3)(C(=O)OC)N2C1=NC	3	nt	15	-1	nt	nt
COc1cc(OC)cc(-c2c(-c3cccs3)c3cc(-c4ccc(SC)cc4)ccc3n2C)c1	9	nt	10	0	nt	nt
Cc1c(OCC(=O)N2CCC(C(=O)O)CC2)ccc2c3c(c(=O)oc12)CCCC3	18	nt	-23	66*	70*	58*
Cc1cc2nn(-c3ccc(F)cc3)nc2cc1N	46*	-33	-94	54*	179*	136*
N=C1C(c2nc3ccccc3c(=O)[nH]2)=C(O)CN1CCO	1	-2	-13	17	nt	nt
Cc1ccc(NS(=O)(=O)Cc2ccccc2)nc1	4	1	-9	60*	171*	142*
CC1(C)CC(N2CCOCC2)=CC(=[N+]2CCOCC2)C1	29	-1	21	-6	nt	nt
COc1ccc(Nc2ccccc2N)cc1	9	4	-11	5	nt	nt
COc1ccccc1CNS(=O)(=O)c1ccc2c(c1)CCCN2C(C)=O	-5	0	1	1	nt	nt
Cc1cc(N2CCC(N(C)C3CCCC3)CC2)nc2cc(O)ccc12	15	-46	-69	28*	91*	73*
C=CCOCCn1[nH]c2ccccc2c1=O	3	nt	-11	47*	130*	108*
O=C(COC(=O)c1cc(-c2cccc3ccccc23)nc2ccccc12)NC1CCS(=O)(=O)C1 (stereo not given)	16	5	-8	-1	nt	nt
CCc1c(C)c2ccc(OCC(=O)N(C)C)c(C)c2oc1=O	3	nt	-35	76*	+	+
CCOC(=O)[C@]12CCCC=C1N(Cc1ccc(Cl)cc1Cl)C(=O)[C@H](CC(=O)NCc1ccc(C)o1)C2	nt	nt	18	nt	nt	nt
CCCc1cc(=O)oc2cc(C)cc(OCC(=O)Nc3ccc(S(N)(=O)=O)cc3)c12	7	-1	-15	19	nt	nt
Cc1ccc(C2=CCN(C)C(=O)N2c2ccc([N+](=O)[O-])cc2)cc1	nt	nt	4	nt	nt	nt
SMILES	GDH-TPI counter-1	RecA splice inh	CCHF vOTU inh	FBA Mtb inh	Mtb FBA confirm	GDH-TPI counter-2
Fc1cccc2sc(Nc3nnc(-c4ccco4)o3)nc12	30	-2	-9	33*	198*	166*
Cc1ccc(-c2cc(-c3ccc(F)cc3)c(C#N)c(N)n2)o1	3	-26	-204	47*	+	173*
O=C(Nc1ccc(O)c(C(=O)O)c1)Oc1ccccc1	1	-3	-26	73*	138*	99*
CC(=O)c1ccc(NC(=S)Nc2cccc3ccccc23)cc1	16	5	0	53*	76*	60*
COCCNC(=O)CSc1ccc(-c2nc3ccccc3[nH]2)cn1	31*	0	-12	31*	2	-4
O=C(NCc1ccco1)C1CCCN(S(=O)(=O)c2ccc(F)cc2)C1 (stereo not given)	nt	nt	7	nt	nt	nt
CCOC(=O)C1CCN(C(=O)COc2ccc3c(C)cc(=O)oc3c2)CC1	5	0	-22	35*	148*	136*
Nc1ncccc1C(=O)OCC(=O)N1CCN(S(=O)(=O)c2ccc(Cl)cc2)CC1	23	nt	-50	62*	9	-4
COC(OC)c1ccc(C#N)c(=O)[nH]1	9	-2	-13	58*	-8	-5
CCCCCCCCN1C(=O)[C@H](CC(=O)NCCc2ccccc2OC)C[C@@]2(C(=O)OCC)CCC=C12	nt	nt	29	nt	nt	nt
CCCc1cc(NCCCN2CCOCC2)n2c(nc3ccccc32)c1C#N	4	-101	-54	101*	54*	41*
CC(/C=C/c1ccc(O)cc1)=N/O	12	-5	13	67*	-3	-3
C[C@H](CO)N1C[C@H](C)[C@@H](CN(C)C(=O)c2ccncc2)OCc2cnnn2CCCC1=O	9	nt	-11	0	nt	nt
Cc1ccc(-c2nc(CN(C)C)cc(CN(C)C)c2O)cc1	26	nt	-71	80*	5	-5
CCC(C)NC(=O)c1cn(CCOC)c(=O)c2c1c1ccccc1n2C (stereo not given)	0	0	-14	15	nt	nt
COC(=O)[C@]12CCCCC=C1N(Cc1ccc(OC)cc1)C(=O)[C@@H]2CC(=O)NCc1cccc(C(F)(F)F)c1	nt	nt	14	nt	nt	nt
CC1(C)CC(=O)c2cc(OCC(=O)NCCN3CCCc4ccccc43)ccc2O1	7	nt	-42	18	nt	nt
Cc1c(C)c2c(OCC(=O)NCC(C)C)cc3c(c2oc1=O)CCC(C)(C)O3	-7	3	-26	57*	+	190*
Cc1ccccc1NC(=O)CNc1ccccc1C(=O)NCc1ccco1	7	2	-34	48*	166*	143*
COc1ccc2c(COC(=O)CNC(=O)C34CC5CC(CC(C5)C3)C4)cc(=O)oc2c1	12	-3	-49	85*	+	167*
O=C(Cc1ccc(NC2=NC3CS(=O)(=O)CC3S2)cc1)NCc1ccccc1Cl (stereo not given)	-2	-4	0	6	nt	nt
O=C(COc1ccc2c(c1)oc(=O)c1ccccc12)NCCCN1CCOCC1	5	2	-61	98*	93*	78*
CCc1ccccc1-c1cc(C(C)=O)c2n(c1=O)CCC2	nt	nt	1	nt	nt	nt
Cc1ccn2c(NC3CCCCC3)c(-c3cccc(-c4cccc(Cl)c4)c3)nc2c1	16	21	1	33*	113*	101*
CCCNC(=O)C(=O)NCC1CCCN1CC (stereo not given)	-3	1	5	29*	18	13*
Cc1cc(=O)oc2cc(OCc3ccc(C(=O)N4CCN(c5ccc([N+](=O)[O-])cc5)CC4)cc3)ccc12	5	-2	5	-3	nt	nt
COc1cc2cc(Oc3ccc4ccc(=O)oc4c3)c(=O)oc2cc1OC(C)=O	28	-68	0	9	nt	nt
CC(C)NC(=O)COC(=O)c1ccc(Cl)c(S(N)(=O)=O)c1	4	-1	-9	1	nt	nt
